Experimental data reported in PubChem BioAssay (Tox21).
“And” between values parts separate entries of the source, which are not always exact repeats. Equal entries are not always repeated. Records with an inconclusive call do not appear. Where a call stands in place of a potency, no number is given. Unmarked numbers belong to inactive results. The source made the active and inactive calls. Calls follow the shape of the dose curve; as a rule, active = well fitted curve in the direction sought with a large enough effect in the repeat runs; inconclusive = weak or mixed curves; inactive = no such curve, though single readings can be large; an effect the other way counts as inactive or inconclusive.

Key:
[1] = A CellTox Green Cytotoxicity Assay to monitor cytotoxicity in HEK293 cells - 40 hour (AID 1224871); also: nearly all actives have a fitted effect of over 45% in size; also: potency is read from the fitted curve at half-maximal effect
In short: (§1)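 Homogeneous no-lysis format: HEK293 cell suspension mixed with CellTox Green reagent, seeded, incubated 5 h at 37 C/5% CO2, then dosed by pintool with compound in DMSO.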

[2] = qHTS RealTime-Glo MT Cell Viability Assay in HEK293 cells - 16 hour (AID 1224872); also: nearly all actives have a fitted effect of over 50% in size; also: potency is read from the fitted curve at half-maximal effect
In short: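 Nonlytic real-time viability readout: viable cells convert prosubstrate to NanoLuc substrate, giving luminescence proportional to live cell number. HEK293, 600 cells/well, compound added after 5 h, continuous culture at 37 C.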

[3] = qHTS RealTime-Glo MT Cell Viability Assay in HepG2 cells - 8 hour (AID 1224873); also: nearly all actives have a fitted effect of over 55% in size; also: potency is read from the fitted curve at half-maximal effect
In short: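 HepG2 cells mixed with RealTime-Glo MT reagents (NanoLuc plus cell-permeant prosubstrate) were seeded at 600 cells/well, incubated 5 h at 37 C/5% CO2, then pinned with compounds in DMSO; nonlytic luminescence tracked viability during 40 h treatment.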

[4] = qHTS RealTime-Glo MT Cell Viability Assay in HEK293 cells - 40 hour (AID 1224874); details: RealTime-Glo luminescence; max response: hits give low values; also: nearly all actives have a fitted effect of over 50% in size; also: potency is read from the fitted curve at half-maximal effect
In short: (§2)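 Measured as luminescence from the same continuously cultured HEK293 wells at successive time points (0, 8, 16, 24, 32, 40 h) after compound addition. Reagent present from seeding; dosing at 5 h; incubation 37 C.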

[5] = A CellTox Green Cytotoxicity Assay to monitor cytotoxicity in HEK293 cells - 24 hour (AID 1224875); also: nearly all actives have a fitted effect of over 45% in size; also: potency is read from the fitted curve at half-maximal effect
In short: as §1

[6] = A CellTox Green Cytotoxicity Assay to monitor cytotoxicity in HepG2 cells - 16 hour (AID 1224876); also: nearly all actives have a fitted effect of over 45% in size; also: potency is read from the fitted curve at half-maximal effect
In short: (§3)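 Fluorescent DNA-binding dye, 600 HepG2 cells/well, 5 h preincubation then compound in DMSO; same plates read at 0–40 h, 37 C.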

[7] = qHTS RealTime-Glo MT Cell Viability Assay in HepG2 cells - 32 hour (AID 1224877); also: nearly all actives have a fitted effect of over 55% in size; also: potency is read from the fitted curve at half-maximal effect
In short: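 Luminescence read-out: viable HepG2 cells reduce a prosubstrate to a NanoLuc substrate, giving a signal proportional to live cell number. Reads taken at 0, 8, 16, 24, 32 and 40 h of compound exposure at 37 C.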

[8] = A CellTox Green Cytotoxicity Assay to monitor cytotoxicity in HepG2 cells - 24 hour (AID 1224878); also: nearly all actives have a fitted effect of over 45% in size; also: potency is read from the fitted curve at half-maximal effect
In short: as §3

[9] = A CellTox Green Cytotoxicity Assay to monitor cytotoxicity in HepG2 cells - 40 hour (AID 1224879); also: nearly all actives have a fitted effect of over 40% in size; also: potency is read from the fitted curve at half-maximal effect
In short: as §3

[10] = qHTS RealTime-Glo MT Cell Viability Assay in HEK293 cells - 0 hour (AID 1224880)
In short: as §2

Row | Structure (SMILES) | Potency [1] | Potency [2] | Potency [3] | Potency [4] | Potency [5] | Potency [6] | Potency [7] | Potency [8] | Potency [9] | Potency [10] | max response [4] [%]
1 | Fc1ccc(C(OCCN2CCN(CCCc3ccccc3)CC2)c2ccc(F)cc2)cc1 | 21.3 µM (active) | 8490 nM (active) | 23.9 µM (active) | 9520 nM (active) | 23.9 µM (active) | 23900 nM (active) | 23900 nM (active) | 23.9 µM (active) | 23900 nM (active) | inactive | 
2 | CC(Cl)CCl (stereo not drawn) | inactive | inactive | inactive |  | inactive | inactive | inactive | inactive | inactive | inactive | -4.79
3 | CN(C)C(=S)SSC(=S)N(C)C | 216 nM (active) and 195 nM (active) and 239 nM (active) | 384 nM (active) and 692 nM (active) | 48.3 µM (active) and 24.5 µM (active) and 3.01 µM (active) | 216 nM (active) and 219 nM (active) and 9.52 µM (active) | 27.2 µM (active) and 27.5 µM (active) | 21900 nM (active) | 54.2 µM (active) and 245 nM (active) and 169 nM (active) | 436 nM (active) and 21.3 µM (active) | 216 nM (active) and 275 nM (active) and 134 nM (active) | inactive | 
4 | CCCCC(CC)COC(=O)c1ccccc1C(=O)OCC(CC)CCCC (stereo not drawn) | inactive | inactive | inactive |  | inactive | inactive | inactive | inactive | inactive | inactive | 1.87
5 | CCOP(=S)(OCC)SC(CCl)N1C(=O)c2ccccc2C1=O (stereo not drawn) | inactive | inactive | inactive |  | inactive | inactive |  |  |  |  | 6.49
6 | CCn1cc[n+](C)c1 (tested in a mixture with another compound) | inactive | inactive | inactive |  | inactive | inactive | inactive | inactive | inactive | inactive | -0.353
7 | N#Cc1ccc(N(CC(N)=O)CC(F)(F)F)cc1C(F)(F)F | inactive | inactive | inactive |  | inactive | inactive | inactive | inactive | inactive | inactive | 0.171
8 | COc1cnc(OC)n2nc(NS(=O)(=O)c3c(OCC(F)F)cccc3C(F)(F)F)nc12 | inactive | inactive | inactive |  | inactive | inactive | inactive | inactive | inactive | inactive | 16.5
9 | CN1C2CCC(C)(C)C1CC(OC(=O)C(O)(c1cccs1)c1cccs1)C2 (stereo not drawn) | inactive | inactive | inactive |  | inactive | inactive | inactive | inactive | inactive | inactive | -25.3
10 | Cc1cnc2c(C(=O)O)c(Cl)ccc2c1 | inactive | inactive | inactive |  | inactive | inactive | inactive | inactive | inactive | inactive | 3.08
11 | COc1ccc2c3c1O[C@H]1[C@H](O)CC[C@H]4[C@@H](C2)N(C)CC[C@@]341 | inactive | inactive | inactive |  | inactive | inactive | inactive | inactive | inactive | inactive | -1.3
12 | COc1c2c(cc3c1OCO3)CCN(C)C2 | inactive | inactive | inactive |  | inactive | inactive | inactive | inactive | inactive | inactive | -9.04
13 | Nc1nc(N)nc(Cl)n1 | inactive | inactive | inactive |  | inactive | inactive | inactive | inactive | inactive | inactive | 1.73
14 | CN=C=O | inactive | inactive | inactive |  | inactive | inactive | inactive | inactive | inactive | inactive | 8.4
15 | CCCCON=O | inactive | inactive | inactive |  | inactive | inactive | inactive | inactive | inactive | inactive | 4.44
16 | N#CSCc1ccccc1 | inactive | inactive | inactive |  | inactive | inactive | inactive | inactive | inactive | inactive | -24.3
17 | COc1ccc2c(c1OC)C(=O)O[C@@H]2[C@H]1c2cc3c(cc2CCN1C)OCO3 | inactive | inactive | inactive |  | inactive | inactive | inactive | inactive | inactive | inactive | 1.56
18 | CC[C@H](C)[C@H]1O[C@]2(C=C[C@@H]1C)C[C@@H]1C[C@@H](C/C=C(\C)[C@@H](O[C@H]3C[C@H](OC)[C@@H](O[C@H]4C[C@H](OC)[C@@H](NC)[C@H](C)O4)[C@H](C)O3)[C@@H](C)/C=C/C=C3\CO[C@@H]4[C@H](O)C(C)=C[C@@H](C(=O)O1)[C@]34O)O2 | 11 µM (active) | 6920 nM (active) | 15.5 µM (active) | 4360 nM (active) | 13.8 µM (active) | 15500 nM (active) | 9770 nM (active) | 11 µM (active) | 9770 nM (active) | inactive | 
19 | ClC(Cl)C(Cl)(Cl)Cl | inactive | inactive | inactive |  | inactive | inactive | inactive | inactive | inactive | inactive | 0.191
20 | Cc1cc2c3c(c1)C(c1ccccc1)=N[C@@H](NC(=O)c1ccncc1)C(=O)N3CC2 | inactive | inactive | inactive |  | inactive | inactive | inactive | inactive | inactive | inactive | -16.5

Row | Structure (SMILES) | Potency [1] | Potency [2] | Potency [3] | Potency [4] | Potency [5] | Potency [6] | Potency [7] | Potency [8] | Potency [9] | Potency [10] | max response [4] [%]
21 | CN/C(=N\[N+](=O)[O-])NCc1cnc(Cl)s1 | inactive | inactive | inactive |  | inactive | inactive | inactive | inactive | inactive | inactive | -7.42
22 | O=c1[nH]c2cc(Cl)ccc2n1C1CCNCC1 | inactive | inactive | inactive |  | inactive | inactive | inactive | inactive | inactive | inactive | 4.84
23 | ClC1(Cl)C2(Cl)C3(Cl)C4(Cl)C(Cl)(Cl)C5(Cl)C3(Cl)C1(Cl)C5(Cl)C24Cl (stereo not drawn) | inactive | inactive | inactive |  | inactive | inactive | inactive | inactive | inactive | inactive | -13.1
24 | CCCCn1cc[n+](C)c1 (tested in a mixture with another compound) | inactive | inactive | inactive |  | inactive | inactive | inactive | inactive | inactive | inactive | 0.0469
25 | O=NN(CCO)CCO | inactive | inactive | inactive |  | inactive | inactive | inactive | inactive | inactive | inactive | 7.2
26 | CC(=O)[O][Pb]([c]1ccccc1)([c]1ccccc1)[c]1ccccc1 | 2.45 µM (active) | 490 nM (active) | 3.47 µM (active) | 389 nM (active) | 3.89 µM (active) | 1950 nM (active) | 977 nM (active) | 1.38 µM (active) | 977 nM (active) |  | 
27 | CNN | inactive | inactive | inactive |  | inactive | inactive | inactive | inactive | inactive | inactive | 9.14
28 | CCC[CH2][Sn]([CH2]CCC)([O]C(C)=O)[O]C(C)=O | 0.278 µM (active) | 87.9 nM (active) | inactive | 69.8 nM (active) | 1.24 µM (active) | 1240 nM (active) | 221 nM (active) | 0.312 µM (active) | 248 nM (active) | inactive | 
29 | CC1CN1 (stereo not drawn) | inactive | inactive | inactive |  | inactive | inactive | inactive | inactive | inactive | inactive | 6.11
30 | CCOC(=O)CCN(SN(C)C(=O)Oc1cccc2c1OC(C)(C)C2)C(C)C | inactive | inactive | inactive |  | inactive | inactive | inactive | inactive | inactive | inactive | -6
31 | COP(=S)(OC)Oc1ccc([N+](=O)[O-])c(C)c1 | inactive | inactive | inactive |  | inactive | inactive | inactive | inactive | inactive | inactive | -0.352
32 | CC(=O)[O-].CC(=O)[O-].O.O.[Zn+2] | inactive | inactive | inactive |  | inactive | inactive | inactive | inactive | inactive | inactive | -2.4
33 | [Cl-].[Cl-].[Cl-].[Yb+3] | inactive | inactive | inactive |  | inactive | inactive | inactive | inactive | inactive | inactive | 28.3
34 | CC(Cc1ccc(O)cc1)NCC(O)c1cc(O)cc(O)c1 (stereo not drawn) | inactive | inactive | inactive |  | inactive | inactive | inactive | inactive | inactive | inactive | 1.61
35 | ClC1=C(Cl)[C@]2(Cl)[C@@H]3[C@H]4C[C@H]([C@@H]5O[C@H]45)[C@@H]3[C@@]1(Cl)C2(Cl)Cl | inactive | inactive | inactive |  | inactive | inactive | inactive | inactive | inactive | inactive | 3.07
36 | CC(=O)[O-].CC(=O)[O-].CC(=O)[O-].[Cr+3] | inactive | inactive | inactive |  | inactive | inactive | inactive | inactive | inactive | inactive | -0.681
37 | CCC[CH2][Sn]([CH2]CCC)([CH2]CCC)[O][Sn]([CH2]CCC)([CH2]CCC)[CH2]CCC | 0.302 µM (active) | 214 nM (active) | 0.956 µM (active) | 151 nM (active) | 0.427 µM (active) | 603 nM (active) | 537 nM (active) | 0.537 µM (active) | 537 nM (active) |  | 
38 | CCC1(CC)C(=O)N=C(O)NC1=O | inactive | inactive | inactive |  | inactive | inactive | inactive | inactive | inactive | inactive | -0.914
39 | CCN(CC)Cc1nccn1-c1ccc([N+](=O)[O-])cc1C(=O)c1ccccc1Cl | inactive | inactive | inactive |  | inactive | inactive | inactive | inactive | inactive | inactive | -11.1
40 | Nc1cc(Cl)ccc1Cl | inactive | inactive | inactive |  | inactive |  | inactive | inactive | inactive | inactive | 22.7
